# Source: PubChem
# DRD3 agonist = D3 dopamine receptor (human) agonism; P35462; D3R DiscoveRx beta-arrestin cells, luminescence, 90 min; max activation, %; actives 0.58% (n = 410,000); AID 652048; in the data active = max activation above about 30%
#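 Cells at 1500/well, incubated overnight, then treated with pinned compounds (dopamine as control) for 90 min at 37 degrees C. DiscoveRx reagent added for 30 - 60 minutes at room temperature; luminescence read.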
# D1 antagonist = human D1 dopamine receptor antagonism | P21728 | HEK293 TREx D1 cells, calcium flux, dopamine EC80; stronger effect = lower value | activity change, negative = inhibition, % at 10 µM | actives 3.2% (n = 360,000); in the data active = activity change below about -30%
# Target sequence (P21728 whole entry, looked up): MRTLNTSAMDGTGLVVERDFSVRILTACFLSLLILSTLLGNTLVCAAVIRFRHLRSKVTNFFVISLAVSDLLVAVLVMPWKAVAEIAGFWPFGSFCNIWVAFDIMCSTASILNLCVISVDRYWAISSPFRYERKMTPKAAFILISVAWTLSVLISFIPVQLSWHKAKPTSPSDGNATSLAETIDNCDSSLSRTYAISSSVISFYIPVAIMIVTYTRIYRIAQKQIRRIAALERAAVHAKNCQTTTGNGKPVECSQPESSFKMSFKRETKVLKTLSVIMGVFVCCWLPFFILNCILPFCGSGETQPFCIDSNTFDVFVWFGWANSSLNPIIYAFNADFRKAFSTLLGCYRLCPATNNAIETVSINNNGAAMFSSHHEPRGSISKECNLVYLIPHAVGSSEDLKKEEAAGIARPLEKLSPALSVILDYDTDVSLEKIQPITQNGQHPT
#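 Allosteric or orthosteric antagonism assessed as attenuation of the calcium response to EC80 dopamine, added 180 s after compound, in induced HEK293 Trex D1 cells loaded with no-wash calcium dye.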
# D1 PAM = human D1 dopamine receptor positive modulation | potentiation, % at 10 µM | actives 0.036% (n = 360,000) | HEK293 TREx D1 cells, calcium flux, dopamine EC20 potentiation | P21728; in the data active = potentiation above about 30%
# DRD3 antagonist = antagonists of human D3 dopamine receptor; AID 652054; actives 2.5% (n = 360,000); D3R cells, DiscoveRx beta-arrestin luminescence, antagonist mode; stronger effect = lower value; P35462; max response, negative = inhibition, %; in the data active = max response below about -50%
#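 Cells plated overnight at 1500 cells/well, then exposed to library compounds with dopamine controls for 90 minutes at 37 degrees C. DiscoveRx reagent added for 30–60 minutes at room temperature; luminescence read, quantitative HTS format.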
# D1 ag = agonists of human D1 dopamine receptor | activation, % at 2 µM | HEK293 T-REx D1 cells, calcium flux, agonist mode | P21728 | actives 1% (n = 360,000); in the data active = activation above about 30%
#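 Agonism was scored from calcium flux recorded over 180 s (1 read/s) after pintool compound addition, following a 10-cycle baseline. Cells were inducible force-coupled HEK293 TREx D1, plated overnight at 30 C and loaded with no-wash calcium dye.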
# A number is an active result; . = inactive; ? = inconclusive; / = no result given; ! = not confirmed by another sample. Most compounds without a hit are left out; they make up all but 6% or so of the library.
SMILES,DRD3 agonist,D1 antagonist,D1 PAM,DRD3 antagonist,D1 ag
COc1cccc(CNC(=O)CCC2CCCN(Cc3cc4ccccc4o3)C2)c1 (stereo not drawn),.,.,.,-70.9,.
S=P(N1CC1)(N1CC1)N1CC1,.,.,.,.,.
CCc1ccc(NC(=O)C2CCC(CNS(=O)(=O)c3ccc4c(c3)CC(C)N4C(C)=O)CC2)cc1 (stereo not drawn),.,.,.,/,.
CC(C)(C)C(=O)/C(=C/c1ccncc1)n1cncn1,.,.,.,-56,.
COc1ccc(OC(C)c2nc3ccccc3[nH]2)cc1 (stereo not drawn),.,-32.6,.,/,.
CCCCCc1nn2cc(-c3ccccc3)nc2s1,37,.,.,/,.
Cc1ccc(NC(=S)NC2CC3CCC(C2)N3Cc2ccco2)cc1C (stereo not drawn),.,-89.0,.,.,.
COC(=O)c1c(NC(=O)CN2CCC3(O)CCCCC3C2c2cc(OC)ccc2OC)sc(C)c1C (stereo not drawn),.,.,.,.,.
COc1ccc(CC(=O)Nc2ccc(F)c(Cl)c2)cc1S(=O)(=O)N1CCOCC1,.,-35.2,.,.,.
CC(Oc1ccc(Cl)cc1)C(=O)Nc1ccc(S(=O)(=O)N2CCOCC2)cc1 (stereo not drawn),.,.,.,.,46.5
Cc1cc(C(=O)C(C)OC(=O)c2ccc(NC(=O)CC#N)cc2)c(C)n1-c1ccc(OC(F)F)cc1 (stereo not drawn),.,.,.,.,.
COc1ccccc1C(=O)NCCN1CCN(c2ccccc2)CC1,42,.,.,.,.
COc1ccc(NC(=O)CN(C)S(=O)(=O)c2ccc(C(=O)N3CCOCC3)s2)cc1,.,.,.,/,.
CCN1CCCC1CNS(=O)(=O)c1c(C)cc(C)cc1C (stereo not drawn),.,.,.,-100,.
Cc1ccc(S(=O)(=O)N(CC(=O)Nc2cccc(C)c2C)C(=O)N2CCN(C)CC2)cc1,.,.,.,.,.
Cc1nn2c(=O)cc(COC(=O)c3ccc(NC(=O)COc4ccc(Cl)cc4)cc3)nc2s1,.,.,.,/,.
O=C(NC(c1ccc(Cl)cc1)c1ccccn1)C1CCN(CCOc2ccc(Cl)cc2Cl)CC1 (stereo not drawn),.,/,/,-76.5,/
CCc1ccc(S(=O)(=O)/N=C2\C=C(Nc3cccc(C(=O)O)c3)C(=O)c3ccccc32)cc1,.,.,.,-93,.
CCOc1ccccc1CNC(=O)c1cccn1-c1nnc(N2CCCC2)s1,.,.,.,/,.
CC(C)C(=O)Nc1sc2c(c1C(N)=O)CCN(Cc1ccccc1)C2,.,.,.,.,.
CCCOc1ccc(C(=O)Nc2c(C(=O)c3ccc(C)cc3)oc3ccccc23)cc1,.,.,.,/,.
Cc1ccc(CNC(=O)C2CCN(C(=O)c3cccc(Cl)c3)CC2)cc1,.,-57.2,.,.,.
CCOc1ccc(Nc2ccc([N+](=O)[O-])c3nonc23)cc1,.,.,.,-67,.
CN1CCc2c(sc3c2C(=O)NC(c2ccc(OC(=O)c4ccccc4)cc2)N3)C1 (stereo not drawn),.,.,.,/,114
O=C(CN1C(=O)COc2ccccc21)NCCCN1CCc2ccccc2C1,.,.,.,-77,.
SMILES,DRD3 agonist,D1 antagonist,D1 PAM,DRD3 antagonist,D1 ag
COc1ccc(NC(=O)CCSc2ccc(C)cc2)cc1,.,.,.,.,.
CCOC(=O)C1C(=O)NC(c2ccccc2)=NC1c1ccc(C(C)C)cc1 (stereo not drawn),.,-34,.,.,.
CC1CCCCC1NC(=O)/C(C#N)=C/c1ccc(F)c(F)c1 (stereo not drawn),.,-45,.,.,.
O=C(Nc1cccc(/C=C/c2ccccn2)c1)c1ccc(-n2cncn2)c([N+](=O)[O-])c1,.,.,.,.,.
COc1cc(/C=N/NC(=O)C(=O)NCc2cccnc2)ccc1O,.,.,.,.,.
COC(=O)c1sc2ccccc2c1NC(=O)c1ccc(S(=O)(=O)N2CCCCC2C)cc1 (stereo not drawn),.,.,.,.,.
O=c1[nH][nH]c(C(F)(F)F)c1C=Nc1ccc(Cl)cc1,.,.,.,.,.
Cc1ccc(Cl)cc1Nc1nn2c(=O)c3ccc(C(=O)NC(C)c4ccccc4)cc3nc2s1 (stereo not drawn),.,-54.3,.,/,.
CCOc1ccc(NC(=O)CN(C)C(=O)c2ccc(C3SCCS3)cc2)cc1OCC,.,-45,.,.,.
Cn1c(N)c(C(=O)COC(=O)C2Cc3ccccc3CN2S(C)(=O)=O)c(=O)n(C)c1=O (stereo not drawn),.,/,/,.,/
Cc1cc(=O)[nH]c(N/N=C/C2=C(N3CCOCC3)C(=C\c3ccc(Cl)cc3)/CC2)n1,.,.,.,.,.
COc1ccc(CN/C(C)=C(/C#N)C(N)=O)cc1OC,.,-66,.,.,.
Cc1cccc(-c2ccc3ncnc(NCc4cccs4)c3c2)c1,/,-46.0!,.,/,.
CCCCN(CC)S(=O)(=O)c1ccc(C(=O)Nc2nnc(COC)o2)cc1,.,.,.,-65.0,.
COc1ccc(-c2noc(COc3cc(C)ccc3C)n2)cc1OC,.,.,.,/,47
CC(C)(Oc1ccc(Cl)cc1)C(=O)NNC(=O)c1ccc(Br)o1,.,.,.,.,.
O=C(C1CC(=O)N(c2ccccc2)C1)N1CCN(c2ccc(F)cc2)CC1 (stereo not drawn),.,.,.,-69,.
CN(C)c1ccc(/C=C/c2nc3ccccc3c(=O)n2-c2ccc(C(=O)O)cc2)cc1,.,.,.,.,102
COc1ccc(N2CCN(C(=O)CNC(=O)c3ccco3)CC2)cc1,.,-79.6,.,.,.
OCCCc1nc2n(n1)C(c1cccs1)C=C(c1ccccc1)N2 (stereo not drawn),/,.,/,/,34
O=C(NCc1ccncc1)Nc1cccc([N+](=O)[O-])c1,.,.,.,?,.
Cc1ccc(C)c(N2CCN(CC(=O)Nc3ccc([N+](=O)[O-])cc3C(=O)Nc3ccccc3F)CC2)c1,50,.,.,.,.
Cc1ccc(S(=O)(=O)N2CCN(CC(=O)Nc3ccc(N4CCOCC4)cc3)CC2)cc1C,.,.,.,-93,.
CC(C)c1ccc(NC(=O)Cn2nnc(C(=O)NCc3ccc(Cl)cc3)c2N)cc1,.,.,.,/,.
CC1(C)CSC(C)(C)C(=O)N1,.,/,/,.,/
SMILES,DRD3 agonist,D1 antagonist,D1 PAM,DRD3 antagonist,D1 ag
COc1ccc(NC(=O)CS(=O)(=O)c2cn(CC(=O)N(C(C)C)C(C)C)c3ccccc23)c(OC)c1,.,.,.,.,.
COc1cc(NC(=O)c2cc([N+](=O)[O-])ccc2N2CCOCC2)ccc1NC(=O)c1ccco1,.,.,.,.,.
CCC1CN(C(=O)N2CCC(C(=O)NCCc3ccc(C)cc3)CC2)c2ccccc2O1 (stereo not drawn),.,.,.,/,.
Cc1ccc(S(=O)(=O)NNC(=O)Nc2ccc(C)c(C)c2)c(C)c1,.,-35,.,.,.
O=C(NC(c1ccc(F)cc1)c1ccc2ccccc2n1)C1CCN(CCOc2ccc(Cl)cc2Cl)CC1 (stereo not drawn),.,/,/,.,/
CCOC(=O)c1cnc(NCc2ccc(OC)cc2OC)c2ccccc12,.,.,.,/,.
